Compound activity from PubChem BioAssay.
In the library only some 1.6% were active in any assay of this set; here they are far more common.
ugtP null kill = compounds lethal to S. aureus RN4220 ugtP deletion mutant. OD600 growth, 16 h. growth inhibition, % (test concentration not listed). actives 0.54% (n = 330,000); in the data active means growth inhibition above about 68%;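 further: plate controls were untreated wells for no effect and antibiotic for full effect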
RecA intein inh = Mtb RecA intein splicing inhibition. inhibition, % (test concentration not listed). actives 0.75% (n = 290,000). AID 2221. cell-free RecA intein splicing, fluorescence; in the data active means inhibition above about 30%;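 further: 0% = vehicle wells and 100% = reference inhibitor control wells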
Mtb hypoxia rep = Mtb hypoxia fluorescent reporter inhibition; M. tuberculosis hypoxia-regulated fluorescent reporter, fluorescence; fluorescence inhibition, % (no concentration beside the values); actives 0.1% (n = 300,000); AID 1159583; in the data active means fluorescence inhibition mostly above about 23%, no sharp cut-off; inactive means mostly below about 17%
RN4220 kill = S. aureus RN4220 growth inhibition; inhibition, % (no concentration beside the values); OD600, 16 h; actives 0.33% (n = 330,000); in the data active means inhibition above about 85%;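 further: plate controls were untreated cells for no effect and reference antibiotic for full effect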
CCHF vOTU inh = CCHFV vOTU protease inhibition; inhibition, % at 11.5 µM; Pep-AMC fluorescence; AID 651958; actives 0.55% (n = 370,000); in the data active means inhibition above about 30%; further: 0% = vehicle wells with enzyme and 100% = no enzyme wells
BJeLR viability = kills HRASV12-expressing BJeLR cells | BJeLR (HRASV12) viability, CellTiter-Glo ATP luminescence, 48 h | inhibition, % (no concentration beside the values) | actives 0.17% (n = 300,000) | AID 1554; in the data active means inhibition above about 50%
* = called active by the depositor; nt = no result shown.

SMILES | ugtP null kill | RecA intein inh | Mtb hypoxia rep | RN4220 kill | CCHF vOTU inh | BJeLR viability
CCn1nc(-c2cccs2)nc2c(=O)n(C)c(=O)nc1-2 | 100* | nt | 4 | 99* | nt | nt
CCOC(=O)c1cc2c(C(F)(F)F)cc(-c3ccccc3)nc2o1 | 5 | 2 | 0 | -2 | -10 | 4
C=CCCC(Cc1ccc(F)cc1)C(=O)OCC(NC(=O)C(CC=C)CC(=O)NCCO)c1ccccc1 (configuration not stated) | 6 | nt | 21 | 5 | nt | nt
O=C(c1ccco1)[C@@H]1[C@@H]2C(=O)N(c3ccccc3)C(=O)[C@@H]2C2c3ccccc3C=CN21 (some centres not stated) | -2 | 4 | 6 | 5 | 96* | 2
CCCCn1c(N)c(C(=O)NCc2cccs2)c2nc3ccccc3nc21 | -10 | 75* | 1 | -4 | -14 | -6
CC(C)COC(=O)c1cccc2c1-c1ccccc1C2=NO | 96* | nt | 8 | -4 | nt | nt
O=c1oc2ccccc2c(O)c1Cc1cc(Cl)c2cccnc2c1O | 98* | 0 | 13 | 94* | 0 | -3
CCc1ccc2c(c1)C(NC(C)=O)C(=O)N2CC (configuration not stated) | 7 | 1 | 11 | 2 | 8 | 8
CC1COC(=O)C(CC(=O)OC(C)(C)C)CC=CCC(CC(=O)N(CCO)Cc2ccccc2)C(=O)N1 (configuration not stated) | 1 | nt | -3 | 3 | nt | nt
Oc1ccc(Cl)cc1C1=NNC(c2cccs2)C1 (configuration not stated) | 99* | 8 | 12 | 96* | -13 | 2
CCC(C)C1CNCCN1CC1(c2ccccc2)CC1 (configuration not stated) | -6 | nt | 5 | 2 | nt | nt
Cc1ccc(-c2nc3c(Cl)cc(Cl)cc3c(=O)n2O)cc1 | 99* | -2 | -3 | 99* | 5 | -5
Cn1c(SCc2ccccc2)nc(N)c(N=O)c1=O | 95* | -1 | 15 | -4 | -10 | 4
O=C(Nn1c(=O)[nH]c2ccsc2c1=O)c1ccccc1 | 100* | -1 | 10 | 98* | 1 | 5
CCCCC[C@@H](C)N1C[C@@H](COCc2ccccc2)Oc2cc(N3CCC[C@H]3CO)ccc2S1(=O)=O | nt | nt | nt | nt | 28 | nt
Cc1ccc(C(=O)Nc2cccc([N+](=O)[O-])c2)cc1S(=O)(=O)Nc1cccc(C(=O)O)c1 | 94* | 1 | 6 | 27 | 1 | 7
COC(=O)[C@]12C[C@H](CC(=O)NCc3ccccc3)C(=O)N(Cc3ccc(Cl)cc3Cl)C1=C[C@H](C(C)(C)C)O[C@@H]2C | nt | nt | nt | nt | 23 | nt
CC(=O)N(C)C1=C(N2CCOCC2)C(=O)c2ccccc2C1=O | 0 | 32* | 18 | 12 | nt | 20
COc1ccc([C@@H]2CC=C(C(=O)O)[C@H](c3ccc(Br)cc3)N2S(=O)(=O)c2ccccc2C)cc1 | 8 | nt | -2 | 25 | 28 | nt
CCC(C)C1CN(C(C)CN2CCCC2CN2C(N)=NCC2Cc2ccccc2)C(=N)N1CCCC1CCCC1 (configuration not stated) | 100* | nt | nt | 100* | nt | nt
O=C(COC(=O)c1ccc2c(c1Cl)C(=O)c1ccccc1C2=O)NC1CC1 | 80 | 41* | 0 | 87* | 3 | 0
COc1ccc2c(c1)C(=NO)c1cc(OC)ccc1-2 | 100* | 4 | 5 | -3 | 12 | -2
O=C(COC(=O)CSc1ccc([N+](=O)[O-])cc1)NC1CCCCCCC1 | -1 | nt | -3 | 2 | 11 | -9
CCCCC1CNC(=O)C(=O)N1CCCc1cc(OC)c(OC)c(OC)c1 (configuration not stated) | -1 | nt | 9 | 3 | nt | nt
COc1cc(/C=C/c2ccc3cccc(O)c3n2)cc(Br)c1OC | 9 | 2 | 9 | 6 | -21 | 48
O=C(Nc1ccc(Cl)c(-c2nc3ccccc3[nH]2)c1)c1ccc2c(c1)OCO2 | -15 | 11 | 13 | 7 | 3 | 1
COC(=O)C1=C(C)NC(=O)C1=Cc1ccc(CNS(=O)(=O)c2ccc(C)cc2)o1 | 0 | nt | 4 | 7 | nt | nt
N#CC1=C(N)C(C#N)(C#N)[C@H](c2c(F)cccc2F)[C@H]2CC3(CC=C12)OCCO3 | -4 | 35* | -2 | 5 | -5 | -2
COc1cc(C=NNC(=O)c2cc(C34CC5CC(CC(C5)C3)C4)[nH]n2)ccc1O | -2 | nt | nt | 2 | nt | nt
